Screens deposited in PubChem by National Center for Advancing Translational Sciences (NCATS).
Shiga toxin inh = A qHTS for Small Molecule Inhibitors of Shiga Toxin; Vero cells, Shiga toxin protein synthesis inhibition reporter; inhibition, % at 38.7 µM; actives 9.2% (n = 290,000); AID 2315, 2010; in the data active = inhibition mostly above about 28%, no sharp cut-off; inactive = mostly below about 43%; note: 0% is about no effect
NS1 function inh = qHTS Assay for Inhibitors of Influenza NS1 Protein Function. AID 2326, 2010. actives 0.4% (n = 270,000). Potency, µM (doses to about 46.1 µM), inactives show top-dose activity, positive = more growth; note: potency is the fitted concentration of half-maximal effect; actives are rising curves; nearly all actives have a fitted effect of over 50% in size
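Recovery from NS1-induced slow growth read by OD600 in budding yeast switched to galactose assay medium (pH 6.0, -URA) at 1:100 dilution. Compound 23 nl per well; the matching strain lacking NS1 serves as control.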
SARS PLpro yeast = qHTS of Yeast-based Assay for SARS-CoV PLP; Potency, µM (titrated, usually from 32.9 µM), for the others: at the highest dose activity, positive = growth rescue, usual class: activators; actives 0.19% (n = 330,000); S. cerevisiae expressing SARS-CoV PLpro, growth rescue; note: potency is the fitted concentration of half-maximal effect; 0% is about no effect; nearly all actives have a fitted effect of over 55% in size
CHX counter = Cycloheximide Counterscreen for Small Molecule Inhibitors of Shiga Toxin; cell reporter, cycloheximide protein synthesis inhibition counterscreen; max response, %; actives 12% (n = 300,000); in the data active = max response mostly above about 13%, no sharp cut-off; inactive = mostly below about 14%; note: read at 38.3 µM for the half of the compounds with a filed dose; 0% is about no effect
* = called active by the depositor; u = inconclusive; x = not tested or not shown; + = active, no number. This is a sample that favours compounds with a hit; in the whole collection about 12% have one here. Unless noted, calls come from the whole dose curve.

SMILES | Shiga toxin inh | NS1 function inh | SARS PLpro yeast | CHX counter
Cc1ccc(N/C=C/c2onc(C)c2[N+](=O)[O-])cc1 | 117* | -11% | 1% | 74*
CC(=O)c1ccc(NC(=O)COC(=O)c2nc(Cl)ccc2Cl)cc1 | 17 | x | -1% | 7
CCOC(=O)CSc1nnc([C@@H](NC(=O)OC(C)(C)C)C(C)C)o1 | -3 | -11% | 0% | -5
Cc1ccc(-c2cn3c(=O)cc(C)[nH]c3n2)cc1 | 49 | 24% | 5% | 26*
Cc1cc(NC(=O)c2c(-c3c(F)cccc3Cl)noc2C)no1 | 11 | 1% | 1% | 2
Cc1nnc(SCc2nnc(-c3ccccc3Br)o2)n1-c1ccccc1 | 19 | -3% | 1% | 1
O=C(c1cccc(C(F)(F)F)c1)C1CCCN(C(=O)CN2CCOC2=O)C1 (stereo unspecified) | 17 | 13% | -2% | 11
O=C(COc1ccc(Br)cc1CO)Nc1ccccc1F | 77* | -74% | -6% | 29*
C=C(Br)CN(C)CC(=C)Br | x | 0% | x | x
Cc1ccc(NC(=O)CSc2nnc(-c3cnccn3)n2C)cc1C | 22 | 7% | 20% | 2
CCn1cc(C(=O)N[C@H](C(=O)NC(C)(C)CO)C(C)C)c(=O)c2cc3c(cc21)OCO3 | -7 | 1% | 0% | -5
Cc1ccc(NC(=S)/N=C(\N)Nc2nc(C)c3cc(C)ccc3n2)c(C)c1 | -6 | 16% | u | 1
CNC(=O)/C(C#N)=C/c1ccc(-c2ccc(OC)cc2[N+](=O)[O-])o1 | 27* | 12% | 1% | 56*
CC(=O)c1c(NCc2ccccc2)nc(=O)n(-c2ccccc2)c1C | 54 | -8% | 1% | 24*
COc1ccc(C(=O)Nc2ccccc2N2CCCC2)cc1S(=O)(=O)N1CCOCC1 | x | x | 1% | x
COc1cc2c(cc1NC(=O)c1cccc(S(=O)(=O)N(C)C)c1)oc1ccccc12 | 67* | -7% | 3% | 25*
C/C(=N\NC(=O)c1ccoc1C)c1ccc(Br)s1 | 80* | 9% | -4% | 57*
COc1ccc(-c2csc(-c3[nH]cnc3N)n2)cc1 | 86* | x | -2% | 28*
COc1ccc(N(C(=O)c2cnccn2)C(C(=O)NCc2ccccc2)c2ccc(O)cc2)cc1 (stereo unspecified) | 75* | 3% | -1% | 28*
C/C(=N\NC(=O)c1ccoc1C)c1cccnc1 | 0 | -1% | 17% | 42*
CCOc1ccc(N=Nc2c(C)noc2C)cc1 | 41 | x | -7% | 28*
c1ccc(-c2cccc(-c3ccccn3)n2)nc1 | 91* | -284% | -37% | 31*
COc1ccc(CN2CN(S(=O)(=O)c3cccs3)c3nc4ccccc4nc32)cc1 | 80* | -3% | 0% | 48*
Cc1cc(NC(=O)CCN2C(=O)C3C4CCC(C4)C3C2=O)cc(C)c1Br (stereo unspecified) | 12 | -5% | 21% | 6
COc1ccc(CN2CN(S(=O)(=O)c3ccccc3)c3nc4ccccc4nc32)cc1 | 112* | -6% | 0% | 33*
SMILES | Shiga toxin inh | NS1 function inh | SARS PLpro yeast | CHX counter
Cc1cc(Nc2ccc(C)c(C)c2)n2nc(C)nc2n1 | 14 | u | -2% | -3
O=C(COC(=O)c1cccc2c1C(=O)c1ccccc1C2=O)NC1CCCCC1 | -11 | -25% | -2% | -7
CC(C)CNc1nc2ncnc(N)c2[nH]1 | x | -4% | x | x
CC1CCN(CCOc2ccc(OCc3ccccc3)cc2)CC1 | 54* | -1% | -24% | 39*
CC(=O)N1c2ccc(S(=O)(=O)N3CCCC3C(=O)NCc3ccc(Cl)cc3)cc2CC1C (stereo unspecified) | -4 | -29% | 1% | -3
CCCNc1ncnc2nc[nH]c12 | -3 | -36% | -2% | -4
COc1ccc(C2Nc3ccccc3C(=O)N2Cc2ccccc2)cc1COc1ccccn1 (stereo unspecified) | -13 | 8% | 7% | -4
C[C@@H]1C(=O)O[C@H]2[C@H](O)[C@@]34[C@H]5C[C@@H](C(C)(C)C)[C@]36[C@@H](OC(=O)[C@@H]6O)O[C@@]4(C(=O)O5)[C@@]12O | -5 | 1% | 2% | 1
N#CCCN(C(=O)COc1ccc(Cl)cc1Cl)c1ccccc1 | 29 | -3% | 8% | 19*
CCC(C)(C)c1ccc(OC(=O)c2cccnc2Cl)cc1 | 124* | -20% | -3% | 38*
COc1cc(OC)cc(C(=O)NNC(=O)CN2C(=O)NC(C)(c3ccc(C)cc3)C2=O)c1 (stereo unspecified) | x | x | -4% | x
COc1ccc2nc3ccccc3nc2c1N | 159* | 7% | -1% | 49*
O=C(NC(=S)Nc1ccc(Br)cn1)c1cccs1 | 105* | x | 1% | 69*
Cc1cc(-c2ccc(S(=O)(=O)N3CCN(c4cccc(C)c4C)CC3)s2)on1 | -2 | 5% | 9% | -2
COc1cc(/C=N/NC(N)=O)ccc1OCC(=O)N1C(C)CCCC1C (stereo unspecified) | 17 | -2% | 1% | -4
CC1=Nc2cc(Cl)ccc2Oc2ccccc21 | -4 | 4% | -2% | 1
CC1=Nc2cc(C(=O)NCC3CCCO3)ccc2Sc2ccc(Br)cc21 (stereo unspecified) | -10 | -2% | -4% | 0
Cc1nc2ccccn2c1C(=O)NCc1ccc2c(c1)OCO2 | 36 | -5% | 1% | 11
CC(C)c1ccc(NC(=O)COc2ccc(F)cc2C(=O)c2cnn(-c3ccccc3)c2)cc1 | 120* | u | 3% | 73*
COc1ccccc1N1C(=O)CC(N(O)c2ccccc2)C1=O (stereo unspecified) | 2 | 1% | 1% | -1
Cc1cc(NC(=O)c2cccc(COc3ccc(Br)cc3)c2)no1 | + | 1% | 9% | 112*
CCOCCCNC(=S)N1CCN(Cc2ccc3c(c2)OCO3)CC1 | 0 | 6% | 1% | 8
COc1ccc(C2=NOC(C(=O)N3CCCCCC3)C2)cc1OC (stereo unspecified) | -18 | -5% | 6% | -4
O=C(NCC1CCN(Cc2ccccc2F)CC1)Nc1cccc(Br)c1 | 17 | -1% | -1% | 1
C/C(=N/OC(=O)c1ccc(C)cc1)c1cccs1 | 123* | -59% | -20% | 33*
SMILES | Shiga toxin inh | NS1 function inh | SARS PLpro yeast | CHX counter
COC1=C(Nc2ccccc2)C(=O)c2ccccc2C1=O | 23* | -11% | 7% | 19*
COc1cc(/C(C)=N/N2CCN(c3ccccc3OC)CC2)ccc1O | 20 | 17% | -14% | 22*
CN1CCN(C(=O)COCc2cc(-c3ccc4c(c3)OCO4)on2)CC1 | 23* | 1% | 0% | 18*
CCc1nnc(NC(=O)CSc2nc3ccccc3s2)s1 | -8 | -14% | -1% | 3
CCc1ccc(Oc2cc(Cl)nc(N)n2)cc1 | 65* | 4% | 3% | 50*
O=C(CS(=O)(=O)c1ccccc1)N1CCc2ccccc21 | 74* | 3% | -2% | 40*
O=C(c1nnsc1S(=O)(=O)c1ccc(Cl)cc1)N1CCOCC1 | 45* | x | -11% | 28*
Cc1ccc2oc(=O)c(/C=C(\O)c3ccco3)nc2c1 | 14 | 0% | -1% | 17*
COC(=O)C1CC(=O)N(c2ccc(OCc3ccccc3Cl)cc2)C1 (stereo unspecified) | x | -32% | -4% | 1
CN(C(=O)Cn1cc([N+](=O)[O-])ccc1=O)C1CCCCC1 | x | x | -7% | x
COc1ccc(-c2nc3ccc([N+](=O)[O-])cc3o2)cc1 | + | 7% | -7% | 39*
